{
  "source": "PubChem BioAssay AID488969",
  "about": "(Vanderbilt High Throughput Screening Facility, 2010)",
  "note": "In all, about 110,000 compounds were measured (“z-score”: median about -0.1, highest 2% from about 2 on). This is one part of a sample in which the highest values are shown more often than they occur. Activity calls are given as the source filed them.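 How the source made its calls: active means z-score in the third read window above 3 or below -3; inactive means the rest.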",
  "data": [
    {"target": "Metabotropic glutamate receptor 8 (Rattus norvegicus) (UniProt P70579)", "sequence (P70579 whole entry, looked up)": "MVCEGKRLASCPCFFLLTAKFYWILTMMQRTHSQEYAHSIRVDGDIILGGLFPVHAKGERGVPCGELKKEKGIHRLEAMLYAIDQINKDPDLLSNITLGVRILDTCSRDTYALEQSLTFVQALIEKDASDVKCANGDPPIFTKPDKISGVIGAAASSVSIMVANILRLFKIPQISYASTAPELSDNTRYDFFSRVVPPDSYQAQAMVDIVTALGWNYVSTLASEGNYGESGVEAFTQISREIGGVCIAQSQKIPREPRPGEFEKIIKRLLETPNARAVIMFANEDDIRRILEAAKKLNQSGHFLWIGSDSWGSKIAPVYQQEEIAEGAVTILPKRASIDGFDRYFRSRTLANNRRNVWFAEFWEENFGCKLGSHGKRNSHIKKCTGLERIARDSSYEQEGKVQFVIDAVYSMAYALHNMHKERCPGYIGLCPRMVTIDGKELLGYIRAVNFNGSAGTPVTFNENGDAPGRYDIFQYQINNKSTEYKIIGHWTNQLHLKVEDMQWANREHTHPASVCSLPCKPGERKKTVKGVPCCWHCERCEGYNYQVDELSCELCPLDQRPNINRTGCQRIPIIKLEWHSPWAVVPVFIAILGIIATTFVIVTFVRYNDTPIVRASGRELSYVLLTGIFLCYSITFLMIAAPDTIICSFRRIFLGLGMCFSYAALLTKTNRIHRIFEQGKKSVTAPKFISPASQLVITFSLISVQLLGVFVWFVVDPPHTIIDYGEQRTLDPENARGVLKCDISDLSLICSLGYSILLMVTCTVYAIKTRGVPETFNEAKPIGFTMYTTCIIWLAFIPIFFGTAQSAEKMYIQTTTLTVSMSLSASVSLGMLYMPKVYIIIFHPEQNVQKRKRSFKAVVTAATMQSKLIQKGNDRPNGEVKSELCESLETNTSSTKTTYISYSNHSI", "experiment": "rat mGluR8 modulators via GIRK flux, primary screen, cell-based, thallium flux, HTS (AID 488969)", "details": "HEK293 rat mGluR8, GIRK (G protein-gated inwardly rectifying potassium channel) thallium flux, FluoZin2; at 10 µM; stronger effect = higher value; submaximal glutamate (EC20) added with thallium", "values": [
      {"smiles": "CC(C)OCCCNC(=O)C(C)Oc1ccccc1", "note": "(stereo not given)", "z-score": -0.305},
      {"smiles": "O=c1c2c(nc3cc(-c4ccccc4)[nH]n13)CCC2", "z-score": -0.413},
      {"smiles": "Cc1ccc(-c2nnc(SCC(=O)N3CCN(c4ccccc4)CC3)o2)cc1", "z-score": -1.07},
      {"smiles": "O=C(Nc1nc2ccccc2s1)C1CC(=O)N(c2ccc(Br)cc2)C1", "note": "(stereo not given)", "z-score": 0.374},
      {"smiles": "Cc1cc(C)nc(N2CCCC(C(=O)NCCc3ccc(F)cc3)C2)n1", "note": "(stereo not given)", "z-score": "3.52 (active)"},
      {"smiles": "CCC(=O)NC(=S)Nc1cccc(Cl)c1N1CCCCC1", "z-score": 0.315},
      {"smiles": "O=c1[nH]cnc2scc(-c3ccc(-c4ccccc4)cc3)c12", "z-score": 0.454},
      {"smiles": "COc1ccc2nc(N=Nc3ccc(O)c4ccccc34)sc2c1", "z-score": "5.85 (active)"},
      {"smiles": "COc1nc(N/N=C/c2cc3c(cc2Br)OCO3)nc(N2CCOCC2)n1", "z-score": -0.297},
      {"smiles": "CC1Oc2ccccc2C=C1/C=N/NC(=O)c1ccccc1O", "note": "(stereo not given)", "z-score": 0.0521},
      {"smiles": "CCOC(=O)N1CCC(NC(=O)c2ccc(CS(=O)(=O)c3ccc(OC)cc3)o2)CC1", "z-score": -0.141},
      {"smiles": "CC(C)(C)S(=O)(=O)c1nc2ccccc2s1", "z-score": 0.279},
      {"smiles": "S=c1[nH]cnc2scc(-c3ccccc3)c12", "z-score": "13.1 (active)"},
      {"smiles": "C=CCNC(=S)Nc1ccc2nc(C)c(C)nc2c1", "z-score": 0.0978},
      {"smiles": "CCS(=O)(=O)N1CCN(C(=O)COc2ccc(-c3ccccc3)cc2)CC1", "z-score": -0.0325},
      {"smiles": "CCOC(=O)N1CCN(CC(=O)N2c3ccccc3CC2C)CC1", "note": "(stereo not given)", "z-score": -0.746},
      {"smiles": "Cc1cccc(N(CC(=O)Nc2ccccc2F)S(C)(=O)=O)c1", "z-score": -0.443},
      {"smiles": "Cc1ccc(N2C(=O)c3ccccc3C2Nc2ccccc2)nc1", "note": "(stereo not given)", "z-score": -0.424},
      {"smiles": "O=C(CC1NCCNC1=O)OCCCc1ccccc1", "note": "(stereo not given)", "z-score": 1.22},
      {"smiles": "Cc1[nH]c2ccccc2c1C(=O)CN1C(=O)NC2(CC(C)CC(C)(C)C2)C1=O", "note": "(stereo not given)", "z-score": -0.266},
      {"smiles": "CC(C)N(C(=O)Nc1ccc2nccnc2c1)C(C)C", "z-score": -0.935},
      {"smiles": "N#Cc1c(N2CCN(C(=O)c3ccccc3)CC2)nc(-c2ccccc2)c2c1CCCC2", "z-score": 2.92},
      {"smiles": "CC(C)C(=O)Nc1cccc(NC(=S)NC(=O)c2ccc([N+](=O)[O-])cc2)c1", "z-score": -0.0455},
      {"smiles": "Cc1ccccc1-c1n[nH]c(=S)o1", "z-score": 0.676},
      {"smiles": "COC(=O)c1ccc(Cl)c(NC(=O)CN2CCOCC2)c1", "z-score": 0.185},
      {"smiles": "CC(/C=N/n1c(-c2ccccc2)n[nH]c1=S)=C\\c1ccco1", "z-score": "6.02 (active)"},
      {"smiles": "COc1ccc(-c2cc(C#N)nc(N3CCN(c4ccccc4)CC3)n2)cc1", "z-score": -0.103},
      {"smiles": "COP(=O)(OC)c1nc(-c2cccc3ccccc23)oc1NCc1ccccc1", "z-score": -0.666},
      {"smiles": "CCOc1ccc(CCNC(=O)C2CCN(C(=O)N(C)C)CC2)cc1OCC", "z-score": 0.862},
      {"smiles": "COc1ccc(OC)c(/C=N/NC(=O)CN2CCSCC2)c1", "z-score": 0.045},
      {"smiles": "Cc1nc(NC(C)C(=O)O)c2nc(C)oc2n1", "note": "(stereo not given)", "z-score": -0.0905},
      {"smiles": "CCc1ccc(NC(=O)N(CCCOC(C)C)C2CCN(C(C)=O)CC2)cc1", "z-score": 0.807},
      {"smiles": "COc1cccc(C(=O)OCC(=O)Nc2cc(C)c(C)cc2[N+](=O)[O-])c1", "z-score": -0.131},
      {"smiles": "CCOc1ccc2cc(S(=O)(=O)n3ccnc3C)ccc2c1", "z-score": 0.917},
      {"smiles": "CCC(CC)NC(=O)COC(=O)c1ccc(OCc2ccc(C(C)=O)cc2OC)c(OC)c1", "z-score": -0.23},
      {"smiles": "O=C(CN1CCC(n2nnc3cc(F)ccc32)CC1)N1CCc2ccccc2C1", "z-score": -0.899},
      {"smiles": "CCc1ccc(S(=O)(=O)N(C(=O)c2ccncc2)c2ccc(OC(=O)c3ccncc3)cc2)cc1", "z-score": -0.659},
      {"smiles": "COC(=O)c1ccccc1NC(=S)N(Cc1ccc2c(c1)OCO2)Cc1cc2ccc(C)cc2[nH]c1=O", "z-score": 0.26},
      {"smiles": "O=C(NCc1ccc(F)cc1)c1cc(S(=O)(=O)N2CCOCC2)ccc1F", "z-score": 0.0221},
      {"smiles": "COc1c(Cl)cc(Cl)cc1CNCCNCCO", "z-score": 0.598},
      {"smiles": "COC(=O)CSc1nc(N)c(C#N)c(-c2ccco2)c1C#N", "z-score": -0.328},
      {"smiles": "COc1ccc2nc(SCc3cnc(C)nc3N)[nH]c2c1", "z-score": 0.0366},
      {"smiles": "CCC(Sc1ncnc2sc(C)c(C)c12)C(=O)OC", "note": "(stereo not given)", "z-score": -0.469},
      {"smiles": "OCCCCNCc1ccc(OCc2ccccc2Cl)cc1", "z-score": 2.17},
      {"smiles": "COc1ccccc1C(=O)NCC(=O)N/N=C/c1cc(Br)ccc1OC(=O)/C=C\\c1ccco1", "z-score": -0.122},
      {"smiles": "Cc1[nH]n(-c2ccccc2)c(=O)c1/C=N/c1ccccn1", "z-score": 2.61},
      {"smiles": "COc1ccc(C(=O)Nc2cc(OC)c(NC(=O)c3ccco3)cc2OC)cc1", "z-score": -0.196},
      {"smiles": "Cc1cc(C(=O)NC(C)c2ccc3c(c2)OCO3)cs1", "note": "(stereo not given)", "z-score": 0.0632},
      {"smiles": "CC(C)CN1C(=O)NC(NC(=O)c2ccco2)(C(F)(F)F)C1=O", "note": "(stereo not given)", "z-score": 0.0372},
      {"smiles": "CC(=O)Oc1ccc2oc(=O)c3c(c2c1)CCCN3C(=O)CN1CCN(c2ncccn2)CC1", "z-score": -0.26},
      {"smiles": "Cc1ccc(C2C(C#N)=C(N)Oc3n[nH]c(-c4ccccc4)c32)o1", "note": "(stereo not given)", "z-score": -0.499},
      {"smiles": "FC(F)Oc1ccccc1NC(=S)Nc1cccc(Cl)c1Cl", "z-score": "3.76 (active)"},
      {"smiles": "C=CCNC(=O)C1CC(=O)N(c2ccc(OCC(=O)Nc3ccc(OC)cc3)cc2)C1", "note": "(stereo not given)", "z-score": -0.466},
      {"smiles": "S=c1[nH]nc(-c2ccncc2)n1Cc1ccco1", "z-score": -0.198},
      {"smiles": "CCOc1ccc(-c2nnc(NC(=O)c3ccc(OCC(C)C)c(OC)c3)o2)cc1", "z-score": "10.4 (active)"},
      {"smiles": "CCCCn1c(Cc2ccccc2)nnc1SCC(=O)N1CCOCC1", "z-score": -0.257},
      {"smiles": "CCOC(=O)c1ccccc1Nc1cn(C(C)=O)c2ccccc12", "z-score": 2.73},
      {"smiles": "C/C(=N\\NC(=O)c1ccc(Cl)cc1)c1ccc(Br)s1", "z-score": "8.88 (active)"},
      {"smiles": "Cc1ccc(NC(=O)/C(=C\\c2ccccc2)NC(=O)/C=C/c2ccccc2)cc1", "z-score": -0.26},
      {"smiles": "O=[N+]([O-])c1ccc(Cl)c(S(=O)(=O)N2CCCCCC2)c1", "z-score": -0.0418},
      {"smiles": "C=CCNCc1cccn1-c1sc2c(c1C#N)CCCC2", "z-score": 2.43},
      {"smiles": "CC1Oc2ccccc2N(CC(=O)NCCc2ccccc2)C1=O", "note": "(stereo not given)", "z-score": 2.08},
      {"smiles": "COc1ccccc1C(=O)Nc1ccc(C)cc1C(=O)c1ccccc1", "z-score": -0.242},
      {"smiles": "Cc1ccc2c(c1)c(=O)c(Br)c(C)n2Cc1ccccc1", "z-score": -0.0481},
      {"smiles": "CC12CCC(C(=O)N(CSC(=S)N/N=C\\c3ccccc3O)C1=O)C2(C)C", "note": "(stereo not given)", "z-score": "5.76 (active)"},
      {"smiles": "O=C(NC(Nc1nc2ccc([N+](=O)[O-])cc2s1)(C(F)(F)F)C(F)(F)F)c1ccccc1Cl", "z-score": "9.65 (active)"},
      {"smiles": "C=CCOc1ccc(/C(O)=C2\\C(=O)C(=O)N(CCCOC)C2c2ccc(O)c(OC)c2)cc1", "note": "(stereo not given)", "z-score": -0.44},
      {"smiles": "Cc1ccc(CNC(=S)Nc2ccc(OC(F)F)cc2C)cc1", "z-score": -0.531},
      {"smiles": "Cc1cccc(/C=C2\\CS/C(=C\\c3cccc(C)c3)C2=O)c1", "z-score": -0.0758},
      {"smiles": "CCCNC(=S)Nc1ccc(Cl)cc1Cl", "z-score": -0.0325}
    ]}
  ]
}
